Data from PubChem BioAssay AID1619 (SRMLSC, 2009).
Screen size: about 220,000 compounds; about 830 (0.38%) were called active. Only a sample is shown. Measured potencies and affinities stand elsewhere. Unmarked numbers belong to inactive results.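 Rule for the calls: active = compound inhibiting the enzyme by more than half at any dose during confirmatory dose-response retesting; inconclusive = strong single-dose inhibitors picked by rank but not retested; inactive = the rest.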

These compounds were tested against Leucine aminopeptidase (Plasmodium falciparum (isolate 3D7)) (UniProt Q8IL11) (assay: P. falciparum M17LAP inhibitors, primary screen, biochemical, fluorogenic H-Leu-NHMec substrate, 1536-well (AID 1619;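 note: plate controls were full reaction with DMSO carrier for no effect and no enzyme background for full effect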)). Conditions: recombinant M17LAP, H-Leu-NHMec fluorogenic kinetic assay; at 30 µM; stronger effect = higher value.
Leucine aminopeptidase (Plasmodium falciparum (isolate 3D7)), sequence (Q8IL11 whole entry, looked up): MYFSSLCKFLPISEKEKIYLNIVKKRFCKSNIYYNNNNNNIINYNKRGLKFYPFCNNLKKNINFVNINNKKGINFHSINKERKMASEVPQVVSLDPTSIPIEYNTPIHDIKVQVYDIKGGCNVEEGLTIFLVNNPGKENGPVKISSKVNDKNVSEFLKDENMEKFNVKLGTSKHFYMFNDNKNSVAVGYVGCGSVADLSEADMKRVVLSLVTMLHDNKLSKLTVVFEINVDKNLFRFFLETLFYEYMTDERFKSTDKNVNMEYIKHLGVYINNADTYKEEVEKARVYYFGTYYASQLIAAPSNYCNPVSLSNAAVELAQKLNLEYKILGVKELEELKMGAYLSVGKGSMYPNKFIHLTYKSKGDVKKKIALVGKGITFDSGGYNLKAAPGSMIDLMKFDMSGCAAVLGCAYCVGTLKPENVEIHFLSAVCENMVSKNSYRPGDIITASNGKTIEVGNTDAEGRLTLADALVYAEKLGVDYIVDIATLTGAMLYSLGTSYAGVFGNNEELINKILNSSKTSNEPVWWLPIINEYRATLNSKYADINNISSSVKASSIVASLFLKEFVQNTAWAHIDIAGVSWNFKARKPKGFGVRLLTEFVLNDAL

| SMILES | inhibition [%] |
| --- | --- |
| CCc1cccc2c(=O)c(C(=O)N3CCCCCC3)c[nH]c12 | 3.21 |
| CCN1CCc2c(OCC(=O)N3CCCc4ccccc43)cccc2C1=O | 0.37 |
| CC(C)=C1C2CCC1C(C(=O)Nc1sc(C)c(-c3ccc(C(C)C)cc3)c1C(N)=O)C2C(=O)O (stereo not given) | -4 |
| Cc1sc(NC(=O)/C=C/C(=O)O)c(C(N)=O)c1-c1ccc(C(C)(C)C)cc1 | 21.9 |
| Cc1sc(NC(=O)C2CCCCC2C(=O)O)c(C(N)=O)c1C (stereo not given) | 45 |
| Cc1sc(NC(=O)C2C3CCC(C3)C2C(=O)O)c(C(N)=O)c1-c1ccc(C(C)(C)C)cc1 (stereo not given) | 39.7 |
| COC(=O)c1c(NC(=O)/C=C/C(=O)O)sc(C)c1-c1ccc(C(C)C)cc1 | 15.5 |
| CCc1c(C)sc(NC(=O)C2CCCCC2C(=O)O)c1C(N)=O (stereo not given) | 50.6 |
| CCc1ccc(-c2c(C)sc(NC(C)=O)c2C(N)=O)cc1 | 41.9 |
| Cc1sc(NC(=O)CCC(=O)O)c(C(N)=O)c1-c1ccccc1 | 18 |
| COc1ccccc1-c1n[nH]c(=S)n1N | -6.79 |
| COC(=O)/C(=C/c1ccccc1)NC(=O)c1ccco1 | 0.48 |
| COC(=O)c1ccc(CN2CCN(Cc3ccc(F)cc3)C(CCO)C2)cc1 (stereo not given) | -9.03 |
| Cc1ccc(NC(=O)C(CC(C)C)NC(=O)C2CCC(C)CC2)nc1 (stereo not given) | -1.65 |
| CC(C)NC(=O)COC(=O)c1ccc(Cl)c(S(=O)(=O)N2CCCC2)c1 | 4.58 |
| Cc1ccc2cc(CCNC(=O)c3ccco3)c(=O)[nH]c2c1C | -13.9 |
| O=C(CCC(=O)NNC(=O)COc1ccccc1)NCc1ccccc1 | -10.8 |
| CC(=O)C1=C(O)C(=O)N(CCCO)C1c1ccccc1 (stereo not given) | 27.1 |
| O=C(c1ccc(S(=O)(=O)N2CCCCC2)cc1)N(c1ccccn1)C1CCCCC1 | 0.89 |
| O=[N+]([O-])c1ccc(N2CCCC2)cc1NC(c1ccccc1)c1ccccc1 | 8.49 |

| SMILES | inhibition [%] |
| --- | --- |
| CCOc1ccc(NC(=O)C(=O)N/N=C\c2ccc(CNS(=O)(=O)c3ccccc3)o2)cc1 | 0.49 |
| O=Cc1cc(N=Nc2ccccc2Cl)ccc1O | 40.2 |
| O=C1CCCC(O)=C1N=Nc1cccc(C(=O)O)c1 | 46.3 |
| CCCCCNC(=O)c1ccc2c(=O)[nH]c3c(C(=O)NCC4CCCO4)sc(=S)n3c2c1 (stereo not given) | 53.8 |
| O=C(NC1CCCCC1)c1sc(=S)n2c1[nH]c(=O)c1ccccc12 | 24.2 |
| O=C(NCc1ccccc1)c1sc(=S)n2c1[nH]c(=O)c1ccccc12 | 27.9 |
| Cc1ccc(CNC(=O)c2ccc3c(=O)[nH]c4c(C(=O)NCC5CCCO5)sc(=S)n4c3c2)cc1 (stereo not given) | 1.99 |
| Cc1ccc(Nc2nc(N)nc(CSc3nnc(-c4ccncc4)o3)n2)cc1 | -3.96 |
| O=c1cc(C(Cl)(Cl)Cl)oc2c1ccc1ccccc12 | -3.47 |
| CC(=O)C1=C(O)C(=O)N(c2ccc(S(N)(=O)=O)cc2)C1c1ccc([N+](=O)[O-])cc1 (stereo not given) | 23 |
| Cc1ccc(N2CC(=O)Nc3c(oc4nc(-c5ccccc5)cc(C)c34)C2=O)cc1 | -16.6 |
| COC(=O)CSc1[nH]c(=O)cc(C)c1C#N | 0.03 |
| Cc1cc(=O)[nH]c(SCC(=O)O)c1C#N | 2.48 |
| Cc1cc(=O)[nH]c(SCC(=O)c2ccccc2)c1C#N | 16.9 |
| CCOC(=O)CSc1[nH]c(=O)cc(C)c1C#N | 17 |
| CCOC(=O)NC(=O)C(=CNc1ccccc1OC)C(=O)NC(=O)OCC | 22.1 |
| O=[N+]([O-])c1ccc([C@H](O)[C@H](CO)N=Cc2ccccc2O)cc1 | 3.71 |
| CCNC(=O)CC1C(=O)N(c2ccccc2)C(=O)N1Cc1ccc(OC)cc1 (stereo not given) | -7.36 |
| Cc1c(-c2nnc(-c3ccc(C(F)(F)F)cc3)o2)cnn1-c1ccccc1 | -4.2 |
| CC(/C=C1\SC(=S)N(CC(=O)O)C1=O)=C\c1ccccc1 | 19.7 |

| SMILES | inhibition [%] |
| --- | --- |
| CC(=C\c1ccccc1)/C=C1/SC(=O)N(CCCC(=O)Nc2ccc(C(=O)O)cc2)C1=O | 52.8 |
| CC(=O)Nc1sc2c(c1C#N)CCC(C)C2 (stereo not given) | -3.55 |
| CCCC1CCc2c(sc(NC(=O)OCC)c2C#N)C1 (stereo not given) | -10 |
| CN1CCN(CC(=O)Nc2sc3c(c2C#N)CCC(C(C)(C)C)C3)CC1 (stereo not given) | -2.54 |
| Cc1cc(C(=O)Nc2sc3c(c2C#N)CCC(C(C)(C)C)C3)no1 (stereo not given) | -3.46 |
| CCCn1ncc(CN2CCN(Cc3ccsc3)C(CCO)C2)c1C (stereo not given) | -4.96 |
| Cc1ccc(Nc2ccc(-n3ccnc3)nn2)cc1C | 1.15 |
| CCCCNC(=O)N1CCN(C(=O)C2CCCO2)CC1 (stereo not given) | -0.24 |
| C=C(C)COc1ccc2oc(C)c(C(=O)OCCOC)c2c1 | -2.33 |
| CCCCOc1ccc(N(CC(=O)NCC2CCCO2)C(=O)CCC(=O)Nc2nccs2)cc1 (stereo not given) | -11.6 |
| CCOc1ccc(NC(=O)C2CC(=O)NC(N3CCc4ccccc43)=N2)cc1 (stereo not given) | 13.4 |
| O=C(CSc1nccc(-c2cccs2)n1)Nc1ccc(F)c(Cl)c1 | 8.92 |
| CCC(=O)Nc1ccc(Br)c(Cl)c1 | -2.61 |
| Nc1cc(=O)[nH]c(SCC(=O)Nc2ccc(F)c(Cl)c2)n1 | 45.2 |
| CCn1c2ccccc2c2cc(NC(=O)CC(C)=O)ccc21 | -12.3 |
| CCCC(=O)Nc1ccc2c(c1)c1ccccc1n2CC | -0.99 |
| O=C(CSc1nccc(=O)[nH]1)Nc1ccc(F)c([N+](=O)[O-])c1 | 31.4 |
| CN(C)S(=O)(=O)c1cccc(NC(=S)NCCCn2ccnc2)c1 | 2.61 |
| Cn1nnc2cc(C(=O)N3CCC(c4ccccc4)C3)ccc21 (stereo not given) | 9.75 |
| O=C(COc1ccc(/C=N/NC(=O)c2ccc(O)cc2)cc1)Nc1cccc([N+](=O)[O-])c1 | -2.3 |
